Assay results taken from the supplement of paper PMC6555819.

Columns and labels:
Assay in all cases: PBM binding z-score (relative to random genomic background probes); higher = stronger binding; sequences stand for … in GC…GCGATTGACAGCGTAGAATGAAGG
[1] = system: RARg:RXRa (NR concentration 270 nM, RXRa partner concentration 90 nM)
Outline: (§1)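 Binding z-scores were set against random background probes. The data came from custom Agilent 4×180K protein-binding microarrays carrying double-stranded probes with 34-nt variable regions, incubated 1 h with ligand-free nuclear receptor dimers. Partner-specific antibodies detected binding, and scanned fluorescence was regression-normalized.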

[2] = system: RARg homodimer (NR concentration 270 nM)
Outline: as §1

[3] = system: RXRa DBDmut IVT, anti-RXR (DBD mutation: RXRa K156A/R161A, NR concentration 90 nM)
Outline: as §1

[4] = system: RXRa homodimer (NR concentration 180 nM)
Outline: as §1

[5] = system: THRa:RXRa (NR concentration 90 nM, RXRa partner concentration 90 nM)
Outline: as §1

[6] = system: THRa homodimer (NR concentration 90 nM)
Outline: as §1

[7] = system: VDR homodimer (NR concentration 270 nM)
Outline: as §1

Row | Sequence | PBM binding z-score [1] | PBM binding z-score [2] | PBM binding z-score [3] | PBM binding z-score [4] | PBM binding z-score [5] | PBM binding z-score [6] | PBM binding z-score [7]
1 | AACGAAAGGTCGAAGGTGAGTATACCCACCCGAA | 4.5 | 3.96 | 1.05 | 5.29 | 2.16 | -0.462 | 0.527
2 | CCTACTGGGCCAAAGAGGTCATTGATGCCGATAA | 4.01 | 3.31 | 1.39 | 4.45 | 3.35 | 0.927 | 3.97
3 | GATATAGGGTCAGCTAGAGGCCAGAGTATGGAAA | 6.81 | 5.11 | 1.67 | 4.63 | 3.42 | 0.95 | 0.867
4 | CAAACTAGTTCAAGAGGTCAAAGTCCGCTTCCCG | 6.53 | 5.81 | 3.18 | 7.43 | 3.77 | 1.92 | 4.98
5 | CCTTACGGGTAACGAGGTTATAGCACGACGAGCG | 1.01 | 0.837 | -0.598 | 1.43 | 1.35 | 0.247 | 0.527
6 | AGAATGGGGTTACCAAAGATCAGGGAAACGCTTG | 2.9 | 1.43 | 1.25 | 4.79 | 3.07 | 0.513 | 0.217
7 | CGTCCAAGGTCAATGCTAGATCAGTGAAAGCATT | 5.61 | 5.86 | 3.56 | 4.83 | 3.51 | 1.97 | 2.34
8 | ATATGTAGGTTGGGGTCATTCAGAAAGTAGGGAA | 5.15 | 3.36 | 3.69 | 7 | 4.34 | 3.84 | 6.23
9 | CGTCCAAAGTCAAAGGTCAGTGAAGAGATGACGG | 4.93 | 5 | 0.813 | 5.96 | 2.81 | 0.117 | 0.98
10 | AATACAAGGTCATCGTAGGCCAGAGTACGCACAG | 6.21 | 6.23 | 3.94 | 6.37 | 4.47 | 2.74 | 4.03
11 | CCTACTGGGCCAAAGGTGATTGATTCCAATGCTC | 0.547 | 0.234 | -0.2 | 0.624 | 0.0559 | -0.0264 | 0.165
12 | CCTACTGGGCCATTCAGAGGTCAATGATCATATG | 4.55 | 3.43 | 0.406 | 3.05 | 2.97 | 1.32 | 1.44
13 | CTATGTAGGTTAGGGGGGTCATTCAGTTTGAAAG | 5.7 | 4.91 | 3.23 | 5.83 | 4.21 | 3.25 | 6.97
14 | ATCGAAAGGTCCACGAGGTGAGTATACACCGTTT | 1.13 | 1.3 | 0.571 | 0.952 | 1.96 | 0.835 | 0.691
15 | TAGCCTAGGTCATGCGGGCCAATATAGTGTCGGC | 3.98 | 4.36 | 0.554 | 3.1 | 3.14 | 0.979 | 0.902
16 | ATCGAAAGGTCTAAGGTGAGTATACCCACCCGAA | 1.27 | 1.29 | -0.301 | 1.25 | 2.28 | 1.67 | 0.152
17 | CGAACTAGGTCATCCAGGTCAGTGAATACATTGA | 4.85 | 5.61 | 2.52 | 3.47 | 4.21 | 2.83 | 3.77
18 | AGTCAAAGTTCATCTAGGTAACATAAGATATGCT | 5.69 | 6.1 | 4.79 | 4.84 | 3.19 | 0.324 | 5.55
19 | ATATGTAGTTTATCGGGTCATTCAGTTTGCGCAT | 2.41 | 1.85 | 2.32 | 2.61 | 3.42 | 3.09 | 4.13
20 | CCTACTGGGCCACGAAAGGCCATTGATTCAGTGA | 0.332 | 0.725 | -0.292 | -0.0677 | 1.15 | -0.457 | -0.271

Row | Sequence | PBM binding z-score [1] | PBM binding z-score [2] | PBM binding z-score [3] | PBM binding z-score [4] | PBM binding z-score [5] | PBM binding z-score [6] | PBM binding z-score [7]
21 | GGAACGAGGGCAAAGTTCATAGCATCTGTCGACG | 5.71 | 3.92 | 3.54 | 6.27 | 3.03 | 0.017 | 4.43
22 | AGCGAAAGGTCGAGGTGAGTATAGAGAAAGGGAA | 4.32 | 4.24 | 0.946 | 4.46 | 2.89 | 0.747 | 0.467
23 | ATCGAAAGGTCGTGAGGTAAGTATACAGAAAGGC | 4.63 | 3.93 | 1.25 | 5.18 | 3.09 | 1.01 | 1.24
24 | CCTTACGGGTCACTGACAGGTTATAGCGTTTGGA | 5.75 | 4.55 | 1.73 | 5.06 | 2.76 | 0.417 | 1.2
25 | TCTATTAGTTGATTAGGGCAACCGAAACAGCGGA | 0.66 | 0.733 | 1.18 | 0.678 | 0.697 | 0.563 | 0.736
26 | CGAACTAGGTCGCCAGGACAGTGAAGAGGTTGGA | 0.757 | 1.27 | 0.47 | 0.761 | 1.68 | 0.578 | -0.15
27 | ATCGAAAGGTCGACGAGGTGAGTAAACACCGTTT | 4.4 | 4.12 | 0.855 | 4.54 | 3.78 | 0.706 | 0.649
28 | CCTTACGGGTTACTCCAGGTTATAGCATCGGAGT | 0.987 | 0.779 | -0.0626 | 1.26 | 4.49 | 0.236 | 0.487
29 | CGAACAAGGTCACCAGGACAGTGAAGAGGTTGGA | 6.81 | 6.95 | 3.8 | 7.03 | 4.15 | 3.1 | 2.83
30 | TCTAGTTGGTCACGGAGGTCCCACACGACGGGTA | 1.02 | 1.61 | 0.484 | 0.931 | 0.42 | 0.108 | -0.235
31 | ATCGAAAGGTCGACGCGGTGAGTATACACCGTTT | 4.07 | 4.09 | 1.12 | 3.83 | 1.97 | -0.506 | 0.391
32 | TATCAAAGTTCAAAGGTAACGTAAGTATCCACAC | 6.25 | 6.03 | 4.5 | 7.49 | 3.56 | 0.168 | 4.2
33 | CCTACTGGGCCATTCAGAGGGCATTGATCATATG | 1.43 | 0.891 | -0.189 | 0.134 | 0.0655 | -0.325 | 0.582
34 | CGAACGAGGTCATTGACAGGACAGTGAATAGTAA | 7.11 | 6.33 | 4.84 | 7.11 | 4.06 | 2.45 | 5.66
35 | GATACAGGGTCGGCTAGAGGCCAGAGTATGGAAA | 4.14 | 1.5 | -0.0719 | 1.49 | 1.22 | -0.62 | 0.35
36 | AATACAGGGTGACTAGGCCAGAGTAGGTACGAAT | 0.739 | 0.693 | -0.419 | 0.911 | 0.915 | 0.154 | 0.309
37 | TCTTGTAGATCAATAGAAGTTAAGAAAGTGCGCT | 0.119 | 0.155 | 1.24 | 0.537 | 0.00398 | -0.786 | 0.102
38 | TCTTGTAGATCGATAGAGGTTAAGAAAGTGCGCT | 0.525 | 0.389 | 0.591 | 1.1 | 1.48 | -0.46 | 0.0902
39 | CGAACTAGGTCATCCAGGACCGTGAATACATTGA | 3.95 | 4.72 | 2.15 | 2.82 | 3.12 | 0.969 | 0.996
40 | TCTTGTAGATCAACAGGAGGTTAATAAAGATCGA | 0.776 | 0.301 | 0.161 | 1.03 | 0.904 | -0.0853 | -0.179

Row | Sequence | PBM binding z-score [1] | PBM binding z-score [2] | PBM binding z-score [3] | PBM binding z-score [4] | PBM binding z-score [5] | PBM binding z-score [6] | PBM binding z-score [7]
41 | CGTCCAAGGTTAAGGTCAGTGAAAGAGACTCGAA | 4.2 | 4.7 | 1.71 | 3.45 | 3.83 | 3.83 | 1.79
42 | CGAACTAGGTCGAGGACAGTGAATCTCCGCACGC | 0.749 | 1.36 | 0.54 | 0.381 | 2.11 | 1.45 | 0.0594
43 | TCTCGGAGGAAACGAAAGGTCAGAGCTCGACATC | 4.03 | 3.59 | 0.822 | 4.07 | 2.59 | 0.0929 | 0.612
44 | CAGCATAGGTCAGGGCCAGTATAGGAGGAACGTT | 3.97 | 4.39 | 0.209 | 3.33 | 1.65 | -0.231 | -0.0525
45 | ATCTCTAGGTTAAGATAGTTCAGTGAATGCAAAT | 1.73 | 1.87 | 0.534 | 1.14 | 1.81 | 0.578 | 0.933
46 | ACTTACGGCTCAACGAGGTTATAGCACGCGTATA | 0.411 | 0.49 | 0.343 | 0.9 | 1.33 | 0.562 | 0.756
47 | CAAACTAGGTCACAGTGGTCAAAGTCCGTGCGTA | 4.19 | 5.18 | 1.51 | 3.32 | 3.17 | 1.43 | 1.23
48 | GCTGCTAGGTCAACTGATGGCCAGCTAAAGCTCG | 4.59 | 5.33 | 1.01 | 2.75 | 2.89 | 0.674 | -0.329
49 | TCGAGTAGGTCACGGGGGCATTCAGGGATGAAGA | 6.77 | 6.69 | 2.23 | 6.31 | 4.48 | 1.6 | 3.74
50 | ATCAAAAGGTCGAGGTGAGTATAGAGAAAGGGAA | 4.7 | 4.98 | 1.28 | 4.83 | 3.11 | 1.26 | 1.18
51 | CCTACTGGGCCACTAAAGGTCATTGATTCAGTGA | 4.48 | 4.5 | 0.757 | 4.87 | 3.61 | 0.905 | 2.62
52 | TCTAGTTGGTCACGGAGGACACACACGACGGGTA | 1.55 | 2.32 | 0.501 | 0.864 | 1.83 | 1.27 | 0.76
53 | ATATGTAGGTTAGCTGGGGTCATTCACACTAGGC | 4.14 | 3.12 | 1.95 | 5.25 | 5.01 | 3.56 | 5.37
54 | CCAACTGGGCCAAAAAGGTCATTGATGCCGATAA | 4.71 | 4.35 | 0.992 | 5.08 | 3.11 | 0.427 | 2.62
55 | AGTCAAAGTTGAGGACGAGGTAACGTAAAGCACG | 1.38 | 1.24 | -0.405 | 0.856 | 3.3 | 1.96 | 0.344
56 | CGTTCAAGGTCAAAGGTCAGTGAAGAGATGACGG | 8.78 | 8.73 | 4.53 | 10.3 | 5.04 | 3.34 | 3.81
57 | ATATGTAGGTTAAGCGTCATTCAGGTTGGTTCGC | 0.863 | 0.763 | 0.559 | 1.15 | 0.543 | 0.263 | 0.378
58 | CGAACTAGGTCTAAGGACAGTGAAAGGCGACGTA | -0.0449 | 0.382 | 0.0916 | 0.0481 | 2.65 | 1.96 | -0.112
59 | AGTCAAAGTGCATCTAGGTAACGTAAGATATGCT | 1.07 | 1.23 | 1.55 | 0.663 | 1.31 | -0.154 | 0.36
60 | TTGCCTAGGTCATTGGGCCAGTATAGTACGCATC | 3.73 | 4.22 | 1.9 | 2.8 | 2.89 | 1.05 | 1.14
